Measured values taken from PubChem BioAssay AID1240 (Sanford-Burnham Center for Chemical Genomics, 2008).
Screen size: about 50,000 compounds; about 800 (1.6%) showed an effect of 50% or more. The sample as a whole holds a higher share of strong results than the screen did.

These molecules were tested against Bcl-2-like protein 10 (Homo sapiens) (UniProt Q9HD36) (assay: Phenotype converters, Bcl-B/TR3 peptide binding displacement, primary biochemical FP (AID 1240;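 also: 0% = Bcl-B with tracer peptide and DMSO and 100% = tracer peptide lacking Bcl-B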)). Details: GST-Bcl-B / FITC-TR3 peptide fluorescence polarization; stronger effect = higher value; compound at 3.75 mg/L.
Bcl-2-like protein 10 (Homo sapiens), sequence (Q9HD36 whole entry, looked up): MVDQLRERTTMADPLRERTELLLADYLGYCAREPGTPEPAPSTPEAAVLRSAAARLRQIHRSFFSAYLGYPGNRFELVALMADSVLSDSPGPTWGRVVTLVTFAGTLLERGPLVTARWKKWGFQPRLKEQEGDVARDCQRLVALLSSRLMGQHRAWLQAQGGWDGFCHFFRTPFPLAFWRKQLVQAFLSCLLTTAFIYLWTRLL
`O=C(Nc1ccc2c(c1)OCO2)C(=O)Nc1ccc2c(c1)OCO2` showed a displacement of 21.3%. `CCN(CC)CCNC(=O)c1ccc(Cl)c(Cl)c1` showed a displacement of -5.2%. With `CCOc1ccc(/C=C/C(=O)c2ccc(F)cc2)cc1` the displacement was -0.4%. With `O=c1c2c(nc3cc(-c4ccccc4)[nH]n13)CCS2` the displacement was -12.6%. Molecule `CN1CCN(Cc2c(O)ccc3c(=O)c(-c4ccccc4)coc23)CC1` has a displacement of -1.7%. Molecule `CCOc1ccc(C(=O)Nc2ccc(-c3nc4ccc(C)cc4o3)cc2)cc1Cl` has a displacement of 104%. With `CSc1nnc2c(n1)OC(C(=O)c1ccccc1)Nc1ccccc1-2` (stereo not drawn) the displacement was 13.5%. `COc1ccc(-c2noc(-c3ccc(C)c([N+](=O)[O-])c3)n2)cc1` showed a displacement of -0.4%. In the case of `Cc1ccc(-c2nc(N/N=C/c3ccccc3)c3ccccc3n2)cc1`, the displacement was 6.7%. With `COc1cccc(Nc2nc(-c3ccc(S(=O)(=O)N4CCOCC4)cc3)cs2)c1` the displacement was 10.4%. `CC(=O)N1CCN(c2ccc(C(=O)c3ccccc3)cc2F)CC1` showed a displacement of 0.4%. `O=C1OC(c2ccccc2I)=N/C1=C\c1cccc([N+](=O)[O-])c1` was tested, and the displacement was -4%. Work on `O=C(Nc1ccccc1F)c1cncc(Br)c1` yielded a displacement of 3.9%. `COc1cc(/C=c2/sc3nc4ccccc4n3c2=O)cc(Br)c1OCc1ccccc1` was tested, and the displacement was 1.8%. `COc1ccc(/C(N)=N/OC(=O)c2ccc(C)cc2)cc1` gave a displacement of -20.8%. For `CCOC(=O)c1ccc(NC(=O)/C=C/c2ccc(Cl)cc2)cc1`, the displacement was 16.8%. For `COc1ccc(/C=C2\SC(=S)N(NC(=O)c3cccnc3)C2=O)cc1`, the displacement was 3.4%. With `COc1ccc(N(CC(=O)NCCc2ccccc2)S(C)(=O)=O)c(OC)c1` the displacement was 3.4%. With `COc1ccc(C(=O)c2c(N)c(C#N)c(C)n2-c2ccccc2)cc1` the displacement was 9.3%. Work on `O=c1c2c(nc3cc(-c4cccc(F)c4)[nH]n13)CCS2` yielded a displacement of 9.2%. `CCOc1ccc(/C=C2\SC(=S)N(CCC(=O)Nc3cccnc3)C2=O)cc1` was tested, and the displacement was 77%. Work on `O=C1OC(c2cccc(Cl)c2)=N/C1=C\c1ccccc1[N+](=O)[O-]` yielded a displacement of 7%. With `COc1ccc(NC(=O)c2ccc(S(=O)(=O)N3CCOCC3)cc2)c2ccccc12` the displacement was -8.9%. Work on `CC(=O)c1cc2c(N)c(C(=O)c3ccc(Br)cc3)sc2nc1C` yielded a displacement of 10.1%. `N#C/C(=C\c1ccc(-c2cccc([N+](=O)[O-])c2)o1)C(=O)N1CCOCC1` gave a displacement of -3.5%. Work on `CCOc1ccc(Br)cc1/C=N\NC(=O)c1cc(C)[nH]n1` yielded a displacement of -2.6%. `O=C(CSc1nnc(-c2ccccc2)c(-c2ccccc2)n1)Nc1nccs1` showed a displacement of 4.6%. `CCOC(=O)c1c(-c2ccccc2)oc2ccc(OC(=O)C(C)(C)C)cc12` was tested, and the displacement was 10.8%. Work on `O=C(O)C(Cc1ccccc1)N1C(=O)/C(=C/c2ccc(Br)cc2)SC1=S` (stereo not drawn) yielded a displacement of 11.6%. `CCOn1c(=O)c(-c2ccccc2)[n+]([O-])c2ccccc21` showed a displacement of 18.9%. Molecule `CCc1ccccc1NC(=O)c1c(NC(=O)c2ccccc2Br)sc2c1CCC2` has a displacement of -4.1%. In the case of `O=C(c1ccc(-c2ccccc2)cc1)N1CCN(Cc2ccc3c(c2)OCO3)CC1`, the displacement was -1.6%. `Cc1ccc(/C=C(\C#N)c2nc3ccccc3s2)cc1` gave a displacement of 88.3%. `COc1ccc(/C=C/C(=O)c2ccc([N+](=O)[O-])cc2)cc1` was tested, and the displacement was 105%. `Cc1ccccc1NC(=O)c1cc(-c2ccccc2)nc2c(Cl)cccc12` gave a displacement of -13.6%. Molecule `CCO/C=C1\C(=O)N(CC)c2ccccc21` has a displacement of 19.1%. In the case of `Cc1ccc(-c2nc3ccccc3o2)cc1NC(=O)COc1ccccc1[N+](=O)[O-]`, the displacement was -7.1%. Molecule `Cc1ccc(C2=N/C(=C\c3ccccc3)C(=O)O2)cc1` has a displacement of -7.3%. `COc1cc(/C=C2\N=C(c3ccccc3)OC2=O)cc(Br)c1OCc1c(C)no[n+]1[O-]` was tested, and the displacement was -1.1%. For `CC(=NCCc1ccccc1)c1c(C(F)(F)F)[nH]n(-c2nc3ccccc3s2)c1=O`, the displacement was -8.3%. `COc1cc(/C=C2\C=C(c3ccc(Br)cc3)OC2=O)c([N+](=O)[O-])cc1OC` showed a displacement of 55%. `Cc1cc(/C=C2\C(=O)NC(=O)N(c3ccccc3)C2=O)c(C)n1-c1cccc([N+](=O)[O-])c1` was tested, and the displacement was 9.1%. Molecule `O=c1c2c(nc3cc(-c4cccs4)[nH]n13)CCC2` has a displacement of 5.7%. `CCOc1cc(/C=C2\SC(=S)N(CCOC)C2=O)ccc1O` showed a displacement of 89.2%. In the case of `CCOC(=O)C(=O)Nc1ccc(S(=O)(=O)Nc2nccc(C)n2)cc1`, the displacement was 27.4%. Work on `COC(=O)c1ccc(/C=C2\N=C(c3ccc(C(C)(C)C)cc3)OC2=O)cc1` yielded a displacement of 11.1%. In the case of `CCOC(=O)C1=C(C)N=c2s/c(=C\c3cccc([N+](=O)[O-])c3)c(=O)n2C1c1ccc(C)cc1` (stereo not drawn), the displacement was 16.1%. `CCCCCCC(=O)Nc1nnc(CC(C)C)s1` gave a displacement of -12.9%. Molecule `C=CCn1c(O)c(/C=C2\C=Nc3ccccc32)c(=O)[nH]c1=S` has a displacement of -2.9%. With `NNC(=O)COc1ccc2c(c1Br)CCCC2` the displacement was -25.1%. With `COc1ccccc1/C=C1/C(=O)NC(=O)N(c2ccccc2OC)C1=O` the displacement was -2.3%. In the case of `CCOC(=O)c1c(NC(=O)C(Cl)(Cl)Cl)sc2c1CCC2`, the displacement was -3.5%. `NC(=O)SCC(=O)Nc1ccccc1O` was tested, and the displacement was 4.9%. `COc1cccc(/C=C2\N=C(c3ccccc3OC)OC2=O)c1` gave a displacement of -6%. `Cc1cc(C=C2C(=O)c3ccccc3C2=O)c(C)n1-c1cccc([N+](=O)[O-])c1` gave a displacement of 11.8%. For `CCOC(=O)C1=C(c2ccccc2)N=c2s/c(=C\c3ccco3)c(=O)n2C1c1cccc(OC)c1OC` (stereo not drawn), the displacement was 76.4%. `CCOC(=O)c1c(NC(=O)CC2Nc3ccccc3NC2=O)sc2c1CCCC2` (stereo not drawn) showed a displacement of 130%. Work on `COc1ccc(Cc2nc(-c3ccc(Cl)cc3)no2)cc1OC` yielded a displacement of 1.1%. For `O=C1/C(=C\Nc2cc(Cl)ccc2O)CCc2ccccc21`, the displacement was 85.9%. Work on `O=C(Nc1ccc2oc(-c3ccccc3)nc2c1)c1ccncc1` yielded a displacement of -3.2%. `Cc1ccc(/C(O)=C/c2nc3ccccc3oc2=O)o1` gave a displacement of 116%. In the case of `O=C1c2cccc3c(N4CCCCC4)ccc(c23)C(=O)N1c1ccc(Cl)cn1`, the displacement was 25.4%. `O=CN1CCN(c2nc(-c3ccccc3)c3cc(Cl)ccc3n2)CC1` was tested, and the displacement was 113%. Work on `C=CCN1C(=O)/C(=C\c2ccc(-c3ccc([N+](=O)[O-])cc3Cl)o2)C(=O)NC1=S` yielded a displacement of 21%. `O=C1c2ccccc2-c2onc3ccc(Cl)c1c23` was tested, and the displacement was 40.4%. `c1cc2c(cc1NC1CCCCC1)OCO2` was tested, and the displacement was 130%. `CN1CCc2c(sc3c2C(=O)NC(c2ccc4ccccc4c2)N3)C1` (stereo not drawn) was tested, and the displacement was 83%. `Cc1cc(/C=C2\C(=O)NC(=S)N(c3cccc(Cl)c3Cl)C2=O)c(C)n1C` gave a displacement of 0.8%. In the case of `CCN(CC)c1ccc(NC(=O)c2ccc(Br)cc2)cc1`, the displacement was 9.2%. In the case of `FC(F)(F)c1cccc(NC(=S)NCc2ccc3c(c2)OCO3)c1`, the displacement was -6.8%. Work on `O=c1nc(/C=C/c2cc3c(cc2[N+](=O)[O-])OCO3)cc(C(F)(F)F)[nH]1` yielded a displacement of 30.4%. In the case of `O=c1nc(/C=C/c2cc3c(cc2Br)OCO3)cc(C(F)(F)F)[nH]1`, the displacement was 115%. Molecule `O=C1/C(=C/C=C/c2ccccc2)SC(=S)N1Cc1ccco1` has a displacement of 99.7%. Work on `O=C1NC(=O)C(=Cc2ccc(-c3cc(Cl)c([N+](=O)[O-])cc3Cl)o2)C(=O)N1` yielded a displacement of 81.2%. In the case of `O=C(Nc1cccc(Br)c1)c1ccc([N+](=O)[O-])cc1`, the displacement was 12.7%. Work on `COc1ccc(C(=O)Nc2ccc(Br)c(C)c2)c(OC)c1` yielded a displacement of 14.5%. In the case of `Cc1ccc(C2OC3(C(=O)c4ccccc4C3=O)C(c3cccc(Cl)c3)C23C(=O)c2ccccc2C3=O)cc1` (stereo not drawn), the displacement was 2%. `Cc1cccc(-c2noc(-c3ccc(C)c([N+](=O)[O-])c3)n2)c1` was tested, and the displacement was 76.1%. Molecule `CCOC(=O)c1nc2ccccc2[nH]c1=O` has a displacement of 14.3%. In the case of `COc1cccc(OC)c1C(=O)Nc1ccc(C(=O)Oc2ccccc2)c(O)c1`, the displacement was -9.1%. Work on `N#Cc1c(NCc2ccccc2)ncc2c1Nc1ccccc1C2` yielded a displacement of 112%. With `CCN(CC)c1ccc(/C=C2\C(=O)NC(=O)N(c3ccc(Br)c(C)c3)C2=O)o1` the displacement was 42.6%. For `COC(=O)c1c(NC(=O)c2ccco2)sc2c1CCC2`, the displacement was 91.1%. `O=S(=O)(O)c1nc2ccccc2n1-c1ccccc1` showed a displacement of -9.1%. In the case of `O=C(Nc1cccc(C(F)(F)F)c1)c1cccc(N2C(=O)c3ccccc3C2=O)c1`, the displacement was -5.6%. Work on `N#C/C(=C/c1ccccc1)C(=O)Nc1ccc(Cl)c(Cl)c1` yielded a displacement of 1.5%. In the case of `COc1cc(NC(=O)c2ccc(-c3ccccc3[N+](=O)[O-])o2)ccc1NC(=O)c1ccco1`, the displacement was 7.1%. `CC1(C)CC(NC(=S)Nc2cccc(Cl)c2)CC(C)(C)N1` showed a displacement of -3.3%. With `CC(C(=O)O)N1C(=O)/C(=C/c2ccc3c(c2)OCO3)SC1=S` (stereo not drawn) the displacement was 9.1%. Work on `c1ccc(C2=Nc3ccccc3NC(c3ccccc3)C2)cc1` (stereo not drawn) yielded a displacement of -26.7%. In the case of `CCOC(=O)C(C)Oc1ccc2c(C)c(CC)c(=O)oc2c1` (stereo not drawn), the displacement was -3.1%. For `CC1=C(C(=O)Nc2ccccc2C)C(c2ccc(F)cc2)NC(=O)N1` (stereo not drawn), the displacement was 16.2%. `CCOc1ccc(/C=C2/SC(NC(C)=O)=NC2=O)cc1OCC` showed a displacement of 54.6%. In the case of `O=C(O)CCCCCCCCCCN1C(=O)/C(=C/c2cccc(Br)c2)SC1=S`, the displacement was -3.4%. `O=C(O)c1ccc2c(c1)C(=O)N(c1ccc(-c3nnc(-c4ccccc4)o3)cc1)C2=O` was tested, and the displacement was 9%. `CCC1=NN2C(=N)/C(=C/c3ccc(-c4ccc(C(=O)O)cc4)o3)C(=O)N=C2S1` showed a displacement of 44.1%. With `Cc1ccc(-c2nc3ccccc3o2)cc1NC(=O)c1ccc2c(c1)OCCO2` the displacement was 45.1%. With `CCOc1cc(/C=N/NC(=O)c2ccncc2)ccc1OC(=O)c1ccc([N+](=O)[O-])cc1` the displacement was 6.9%. With `CC(=O)CC(c1ccccc1)S(=O)(=O)c1ccccc1C` (stereo not drawn) the displacement was 0.2%. `Cc1cc(/C=C2/SC(=O)NC2=O)c(C)n1-c1cccc(Cl)c1` gave a displacement of 18.6%. Molecule `O=C(Nc1ccc(Cl)c(C(F)(F)F)c1)c1cccs1` has a displacement of -5.7%. Molecule `O=C(Nc1ccc(-c2nc3ccccc3[nH]2)cc1)c1cccs1` has a displacement of -7.9%. `COC(=O)c1ccc(N2C(=O)c3cccc([N+](=O)[O-])c3C2=O)cc1` was tested, and the displacement was -0.7%.
